Common to all, as to experiment: NCI-60 one-dose screen, 48 h (100 = growth as untreated, 0 = no growth, -100 = all killed)
What all share (settings): 10 µM unless noted

The test system of experiment [1] is SR leukemia.
The subject of experiment [2] is RPMI-8226 leukemia.
For experiment [3], the system named is OVCAR-8 ovarian.
Experiment [4] relates to OVCAR-5 ovarian.
Experiment [5] concerns OVCAR-4 ovarian.
In experiment [6] the test system is SK-OV-3 ovarian.
Experiment [7] deals with IGROV1 ovarian.
Experiment [8] concerns OVCAR-3 ovarian.
The subject of experiment [9] is HS 578T breast.
Experiment [10] has as its system NCI/ADR-RES ovarian.

About 83,000 compounds went through this panel and 20% of them were active in at least one assay; those are over-represented in the sample as a whole.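 Assay: single dose, 48 h. Readout: percent growth (0 = no net growth; negative = cell death). Active: <10.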 Values without a mark were called inactive. The source made the active and inactive calls.

As to `CCOC(=O)C1=C(c2ccccc2)N=C2SC=C(c3ccc(Cl)cc3)N2C1c1ccc(Br)cc1` (stereo not given), the growth in [1] was 74.2%; in experiment [2], 61.8%; in experiment [3] it was 80.3%; in experiment [4] it was 94.9%; in [5], 50.5%; in experiment [6], 82.5%. The growth in experiment [7] is 74.5%; in experiment [8], 67.4%; in experiment [9] it was 77.9%; in experiment [10], 83%.

As for `COc1ccc(C2=Nc3c(N)nc(N)nc3NC(c3cccc(Nc4ccnc5cc(C(F)(F)F)ccc45)c3)C2)cc1` (stereo not given), the growth in experiment [1] was -3.78% (active); in experiment [2], 18.2%; in experiment [3], 75.6%; in experiment [4], 116%; in [5], 68.9%; in experiment [6], 84%. Further, the growth in experiment [7] was 72.1%; in experiment [8], 66.4%; in experiment [9] it was 66.3%; in experiment [10], 87.6%.

Regarding `C=CCSc1nnc(NC(=O)CCl)s1`, the growth in [1] was 88.4%; in experiment [2], 73%; in experiment [3], 92.5%; in experiment [4], 120%; in experiment [5] it was 73.2%; in experiment [6], 119%. Also, the growth in [7] was 81.6%; in experiment [8], 94.8%; in [9], 93.7%; in experiment [10], 93%.

Consider `CCCn1cc2c(=O)nc3sc(Cc4ccccc4)c(C)n3c2n1`, for which the growth in [1] is 73.8%; in experiment [2], 99.5%; in experiment [3], 91.8%; in [4], 111%; in [5], 99%; in experiment [6], 104%. The growth in experiment [7] is 105%; in experiment [8], 99.3%; in [9], 99.5%; in experiment [10], 96.7%.

Consider `Nc1[nH]n2cc(-c3ccccc3)nc2c1N=Nc1ccc(S(N)(=O)=O)cc1`, for which the growth is 13.3% in [1]; 5.77% (active) in experiment [2]; 36.6% in experiment [3]; 65.4% in experiment [4]; 36.9% in experiment [5]; 13.3% in experiment [6]. In addition, the growth in experiment [7] is 15.3%; in experiment [8], 46.8%; in [9], 5.14% (active); in [10] it was 90%.

Turning to `CC(C)COc1nc2c(c(=O)n(C)c(=O)n2C)n1C`, the growth was 90.8% in experiment [1]; 110% in [2]; -6.67% (active) in [3]; 112% in [4]; 97.7% in experiment [5]; 90.7% in experiment [6]. Further, the growth in experiment [7] was 109%; in experiment [8], 106%; in [9], 100%; in experiment [10], 99.8%.

Turning to `CCSc1oc(-c2ccccc2)nc1[P+](c1ccccc1)(c1ccccc1)c1ccccc1`, the growth is 1.17% (active) in experiment [1]; -18.9% (active) in [2]; 7.86% (active) in [3]; 27.6% in experiment [4]; 13.1% in experiment [5]; -16.1% (active) in [6]. Moreover, the growth in experiment [7] is 5.02% (active); in experiment [8] it was 3.17% (active); in experiment [9], 18.4%; in experiment [10] it was 67.4%.

On to `COc1ccc(/C=C(\C#N)n2nnc3ccc(Cl)cc32)cc1`, for which the growth was 29.9% in [1]; 67.8% in [2]; 48.8% in experiment [3]; 92% in experiment [4]; 71.6% in experiment [5]; 108% in experiment [6]. For the same molecule, the growth in experiment [7] is 59.5%; in experiment [8], -18.4% (active); in experiment [9], 74.4%; in [10], 39.3%.

Consider `CC1CCN(S(=O)(=O)c2ccc(S(=O)(=O)N3CCCC(c4nc5c(nnn5Cc5cccc(Cl)c5)c(=O)[nH]4)C3)cc2)CC1` (stereo not given), for which the growth was 10.5% in [1]; 19.9% in experiment [2]; 61.5% in experiment [3]; 97.1% in experiment [4]; 64.5% in experiment [5]; 72.9% in experiment [6]. Moreover, the growth was 60% in experiment [7], 34.3% in experiment [8], 33.1% in experiment [9] and 88.6% in [10].

For the molecule `CS(=O)(=O)Nc1cncc(-c2ccc3ncnc(Nc4cncc(Cl)c4)c3c2)c1`, the growth was 87.9% in [1]; 102% in experiment [2]; 87.1% in experiment [3]; 74.3% in [4]; 108% in experiment [5]; 81.8% in experiment [6]. Further, the growth in experiment [7] was 69.8%; in experiment [8], 52.9%; in [9], 56.6%; in experiment [10], 95.7%.

Turning to `CC(C)=CCC[C@](C)(O)[C@H]1CC[C@]2(C)[C@@H]1CC[C@@H]1[C@@]3(C)C/C(=C/c4ccco4)C(=O)C(C)(C)[C@@H]3CC[C@]12C`, the growth is 113% in experiment [1]; 101% in experiment [2]; 104% in experiment [3]; 102% in experiment [4]; 106% in [5]; 109% in experiment [6]. Besides, the growth in [7] was 107%; in [8], 103%; in experiment [9] it was 94.5%; in experiment [10], 104%.

For `Cc1cc(S(=O)(=O)/N=C(\N)n2nc(C)c(C)c2C)c(SCc2ccccc2)cc1Cl`, the growth in [1] was 65.8%; in experiment [2] it was 26.5%; in experiment [3], 72.8%; in [4] it was 90%; in experiment [5] it was 63.3%; in experiment [6], 106%. Further, the growth in experiment [7] is -20.8% (active); in experiment [8] it was 81%; in experiment [9], 77.4%; in [10] it was 57.4%.

As to `O=C(/C=C/c1ccco1)Nc1ncc(Cc2cccc(C(F)(F)F)c2)s1`, the growth in experiment [1] was 9.93% (active); in experiment [2], 12.4%; in experiment [3], 8.79% (active); in experiment [4], 30.3%; in experiment [5], 4.64% (active); in experiment [6], 16.9%. For the same molecule, the growth is 4.48% (active) in experiment [7], -33.3% (active) in [8], 0.428% (active) in [9] and -4.7% (active) in experiment [10].

These data come from PubChem BioAssay (NCI).
